From paper PMC5540273 (PLoS ONE, 2017)
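Note: KINOMEscan kinase panel screen.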

These compounds were tested on HIPK2. Settings: concentration: 1 μM, replicates: in singlicate; n = 1.
In the case of `COC(=O)c1cccc(NC(=O)NCCNc2ccnc(Nc3ccc(F)cc3)n2)c1` [GSK1379883], the “%Inh” value is reported as 0%. `O=C(Nc1ccccc1)Nc1ccc(Oc2ccc3nccn3n2)cc1` was tested, and the “%Inh” value was 0%. `Cl.Cl.c1ccc(-c2cc3ccncc3cc2OC2CCNCC2)cc1` [GSK1122999] was tested, and the “%Inh” value was 0%. `Clc1cc(Nc2ncnc3cc[nH]c23)ccc1OCc1ccccn1` was tested, and the “%Inh” value was 19%. For `Cn1cc(-c2ccc3c(c2)CCN3C(=O)Cc2cccc(C(F)(F)F)c2)c2c(N)ncnc21` [GSK2606414], the “%Inh” value was 0%. For `CNc1nccc(-c2c(-c3ccc(F)cc3)ncn2C2CCN(C)CC2)n1` [SB-222903], the “%Inh” value was 5%. With `N#Cc1ccc(Oc2ccc(Nc3ncnc4cc[nH]c34)cc2Cl)cc1` the “%Inh” value was 32%. In the case of `Cl.c1ccc(Cn2ccc3cc(Nc4ncnc5ccccc45)ccc32)cc1` [GW275568], the “%Inh” value is reported as 0%. With `Nc1nc(-c2cccnc2)c(-c2ccnc3ccccc23)s1` [GW684083] the “%Inh” value was 0%. In the case of `O=C(Nc1n[nH]c2nc(-c3ccco3)c(Br)cc12)c1ccc(CN2CCCC2)cc1.O=C(O)[C@H](O)[C@@H](O)C(=O)O` [SB-742352], the “%Inh” value is reported as 0%. For `Fc1cccc(COc2ccc(Nc3ncnc4sc(-c5ccc[nH]5)cc34)cc2Cl)c1` [GW707818], the “%Inh” value was 0%. `Clc1cccc(-c2nc(Nc3ccncc3)c3ccccc3n2)c1` [GW873004] was tested, and the “%Inh” value was 25%. `CC(C)(C)OC(=O)NC1CCCN(c2cc(-c3ccc4c(N)n[nH]c4c3)nc(N)n2)C1` (stereo not drawn) [GSK2286096] was tested, and the “%Inh” value was 0%. `COc1ccc(-c2oc3ncnc(N)c3c2-c2ccc(OC)cc2)cc1` [SB-589132] was tested, and the “%Inh” value was 25%. With `Nc1nc(-c2ccccn2)c(-c2ccnc3ccccc23)s1` [GW548057] the “%Inh” value was 5%. With `CCCc1ccc(S(=O)(=O)NC2CCN(c3ccnc(Nc4ccc(OC)cc4)n3)C2)cc1` (stereo not drawn) [GSK1379737] the “%Inh” value was 0%. With `COC(=O)c1c(-c2ccccc2)c2cc(Cl)ccc2c(=O)n1Cc1ccc(S(C)(=O)=O)cc1` the “%Inh” value was 24%. `Cl.Fc1ccccc1COc1ccc(Nc2ncnc3ccc(-c4nnc(C(F)(F)F)o4)cc23)cc1Cl` [GW424170] was tested, and the “%Inh” value was 0%. With `Oc1ccc2ncnc(Nc3ccc(OCc4ccccc4)cc3)c2c1` [GI262866] the “%Inh” value was 58%. `CSc1nn2c(=O)cc(N3CCOCC3)nc2n1Cc1cccc(Cl)c1Cl` [GSK2347225] was tested, and the “%Inh” value was 0%. In the case of `CCc1nc(-c2cccc(N(C)S(=O)(=O)c3ccccc3)c2)c(-c2ccnc(Nc3ccc(N4CCN(C(C)=O)CC4)nc3)n2)s1` [GSK1645895], the “%Inh” value is reported as 0%. For `COc1cc2ncnc(Nc3ccc(OCc4ccccc4Br)c(Cl)c3)c2cc1OC.Cl` [GI261590], the “%Inh” value was 0%. With `Cc1ccc(C)c(NC(=O)NCCNc2ccnc(Nc3ccc(F)cc3)n2)c1` [GSK1379878] the “%Inh” value was 0%. With `CN1CCC(n2cnc(-c3ccc(F)cc3)c2-c2ccnc(NC3CCNCC3)n2)CC1` [SB-229482] the “%Inh” value was 45%. `CN1c2ccc(-c3ccc(C(=O)NCCO)cc3)cc2-c2[nH]ncc2S1(=O)=O` was tested, and the “%Inh” value was 52%. For `O=C(Nc1ccccc1F)NC1CCN(c2ccnc(Nc3ccc(F)cc3)n2)C1` (stereo not drawn) [GSK1379722], the “%Inh” value was 0%. With `Cn1ccc2ncnc(Nc3ccc(Oc4cccc(Cl)c4)c(Cl)c3)c21` the “%Inh” value was 37%. With `CCC(CC)(CC)n1cnc2c(N)ncnc21` [SKF-97620] the “%Inh” value was 10%. For `Cl.Cn1ccc(-c2cccc(Nc3ccnc4cc(-c5nccs5)ccc34)c2)n1` [GW525701], the “%Inh” value was 0%. With `Fc1ccc(Nc2nccc(-c3c(-c4ccc(Cl)cc4)nn4ncccc34)n2)cc1F` [GW829058] the “%Inh” value was 11%. For `COc1ccc(NC(=O)c2ccc(-c3cc(-c4nnc(C)o4)ccc3C)cc2)cc1` [GW595885], the “%Inh” value was 0%. `CS(=O)(=O)CCNCc1ccc(-c2ccc3ncnc(Nc4ccc(OCc5ccccc5)c(Cl)c4)c3c2)o1.Cl` [GW574783] was tested, and the “%Inh” value was 13%. `CCn1c(-c2ccncc2)nc2cnccc21` [SB-735216] was tested, and the “%Inh” value was 18%. For `c1ccc(-c2ccc3c(-c4ccnc(Nc5ccc6c(c5)OCCO6)n4)cnn3n2)cc1` [GW818941], the “%Inh” value was 0%. In the case of `Cc1cc(N2CCC(NS(=O)(=O)c3ccc(F)cc3)CC2)nc(Nc2cccc(C#N)c2)n1.O=C(O)C(F)(F)F` [GSK1653537], the “%Inh” value is reported as 47%. With `COc1ccc(Nc2nccc(N3CCC(NC(=O)Nc4ccc5c(c4)OCO5)C3)n2)cc1` (stereo not drawn) [GSK1379745] the “%Inh” value was 0%.
